Assay outcomes (PubChem)
Hits are enriched below; roughly 0.45% of the tested compounds scored in any of these assays.
FMDV RLuc = FMDV antiviral activity by Renilla signal; Potency, µM (series often up to 57.5 µM), for the others: at the highest dose activity change, negative = inhibition, most hits filed as inhibitors; actives 0.32% (n = 120,000); FMDV replicon cells, Renilla luciferase signal; further: nearly all actives have a fitted effect of over 55% in size
FMDV FLuc = FMDV antiviral activity by firefly signal. Potency, µM (highest dose often 57.5 µM), for inactives: at the highest dose activity change, negative = inhibition, usual class: inhibitors. actives 0.23% (n = 120,000). AID 1745856. FMDV antiviral cell assay, firefly luciferase signal; further: nearly all actives have a fitted effect of over 60% in size
An asterisk follows results filed as active; ? = inconclusive; ! = a repeat was not active; [ ] = remark or other dose. The call rests on the fitted dose curve. On the % scale 0 is the no-effect control and ±100 the full control effect; potency means the concentration at half of the fitted maximal effect.

SMILES | FMDV RLuc | FMDV FLuc
CC(C)c1cnc2c(c1SCC(=O)O)c(=O)n(C)c(=O)n2C | -4% | -14%
O=C(Cn1nc(-c2cccs2)c2ccccc2c1=O)NCCc1ccc(Cl)cc1 | -10% | -17%
COc1ccc(CC(=O)Nc2ccc3nc(Nc4ccc(OC)cc4)cc(C)c3c2)cc1 | 0% | ?
CCCCCCCCCCOc1ccc(C(=O)Oc2ccc(Cl)cc2Cc2ccccc2)cc1 | 1% | -3%
Cc1c(-c2ccc(Cl)cc2)[n+](=O)c(-c2ccc(Cl)cc2)c(C)n1[O-] | 5% | 3%
Nc1nccnc1C(=O)NCc1ccc(CN2CCCCC2)cc1 | 0% | 0%
Cc1ccc(-c2csc(NC(=O)c3cnc4c(cnn4C(C)C)c3)n2)cc1C | ? | 11µM*
Cc1ccccc1C(C)NC(=O)c1ccc2c(c1)NC(=O)CS2 (stereo not drawn) | -12%[1.06 µM] | 0%
O=C(NC1CCCCCC1)c1ccc2ncsc2c1 | 21% | 101%
C#CCCCCCCCCC(=O)N1CCOCC1 | 14% | 57%
CCONC(=O)C(C)Oc1cccc(C#N)c1 (stereo not drawn) | 17% | 10%
COc1ccc2oc(=O)cc(CN(C)Cc3ccc(C)cc3)c2c1 | 35µM* | ?
CC(Sc1nc2cc(S(=O)(=O)N(C)C)ccc2o1)C(=O)NC12CC3CC(CC(C3)C1)C2 (stereo not drawn) | 35% | 6%
CCCCC(=O)Oc1ccc2cc(-c3csc(C)n3)c(=O)oc2c1 | -4% | 71%
N#CC(/C(=N/S(=O)(=O)c1ccccc1)c1ccccc1)c1nc2ccccc2s1 (stereo not drawn) | 1% | 28µM*
Cc1cc(/C=C(\C#N)c2ccc(F)cc2)c(C)n1C | 130% | 0%
CCN(CC)CCN1C(=O)C(O)=C(C(=O)c2sc(C)nc2C)C1c1ccc(C(=O)OC)cc1 (stereo not drawn) | -8% | -4%
Cc1c(Cl)cccc1NC(=O)c1n[nH]c(=O)c2ccccc12 | -16% | 15%
COc1ccc2c(c1)c(C(C)=O)c(C)n2Cc1ccccc1 | ? | 20µM*
Cn1c(=O)c2c(ncn2CCC(=O)Nc2cccc(Br)c2)n(C)c1=O | 4% | 16%
C(=Nc1ccccc1)c1ccc(-c2cccs2)s1 | 8.9µM* | ?
C=CCNc1nc2c(c(=O)n(C)c(=O)n2C)n1CC(O)COc1ccc(OC)cc1 (stereo not drawn) | 22µM* | ?
O=C(Nc1ccc(-c2nc3ccccc3s2)cc1)C1CCN(C(=O)c2ccco2)CC1 | -7% | 80%
CC1OC(OC2CCC3(C=O)[C@H]4CCC5(C)C(C6=CC(=O)OC6)CCC5(O)[C@@H]4CCC3(O)C2)CC2OC(C)(C)OC12 (stereo partly drawn) | 1.3µM* | 1µM*
Cc1nc2cc(NC(=O)COc3cccc(Cl)c3)ccc2o1 | 18% | 182%
SMILES | FMDV RLuc | FMDV FLuc
CCOC(=O)C1CCCN(S(=O)(=O)c2ccc3c(c2)CCCN3C(C)=O)C1 (stereo not drawn) | 151% | -32%
CC(c1nc2ccccc2s1)N(C)S(=O)(=O)c1ccccc1 (stereo not drawn) | 0%[1.06 µM] | 13%
CCNc1nc(-c2ccc(S(=O)(=O)N3CCCCCC3)cc2)cs1 | -13% | -9%
CC(Oc1ccc(-c2ccc(C#N)cc2)cc1)C(=O)c1cccc(Cl)c1 (stereo not drawn) | 0%[1.06 µM] | ?
O=C(CCCc1c[nH]c2ccccc12)Nc1cccc2cnccc12 | 11µM* | ?
Cn1c(=O)c2c(nc(NCCO)n2Cc2ccc(Cl)cc2)n(C)c1=O | ? | 13µM*
COc1ccc2c(=O)c(-c3ccc(OC)c(OC)c3)c(C(F)(F)F)oc2c1 | -7% | 24%
CCc1c(C)nc2nncn2c1NCc1ccc(OC)cc1 | -28% | -12%
COc1ccc(S(=O)(=O)NCC2CCC(C(=O)NCC(=O)N3CCc4ccccc4C3)CC2)cc1 (stereo not drawn) | -1% | -10%
Cn1c(=O)c2c(ncn2CCCOc2ccccc2)n(C)c1=O | -6% | 10%
COc1ccc2c(C)c(CCC(=O)Nc3cc(C)cc(C)c3)c(=O)oc2c1 | -14% | -12%
N#Cc1ccc(Oc2ccccc2Oc2ccc(C#N)c(C#N)c2)cc1C#N | 15% | 23%
N#CC1=C(N)OC2=C(C(=O)CCC2)C1c1ccc(-c2ccc(Br)cc2)o1 (stereo not drawn) | -9% | 43%
Cc1cccc(CN2CCN(C(=O)c3n[nH]c(=O)c4ccccc34)CC2)c1 | ? | 14µM*
O=C(Nc1ccccc1C(F)(F)F)c1cc2ccccn2n1 | 25% | 145%
COc1ccc(CNC(=O)Cn2c(=O)oc3cc(S(=O)(=O)N4CCCC4)ccc32)cc1 | -8% | 16%
O=C(N/N=C/c1ccccc1F)C1CC1 | 9% | 0%
Cn1c(=O)c2c(nc(NCCc3ccc(F)cc3)n2Cc2ccc(F)cc2)n(C)c1=O | -9% | -1%
N#Cc1ccc(NCCNC(=O)C2CCCCC2)nc1 | 32µM* | ?
CCCCOC(=O)c1ccc(NC(=O)c2ccc3c(c2)CCN3S(=O)(=O)c2ccccc2)cc1 | -11% | -39%
CCOCCCNc1ncnc2onc(C)c12 | -5% | -6%
CCC[N+]1(CC#CCC(c2ccccc2)c2ccccc2)CCCCC1 | 4µM* | ?
Cc1nc2sc3c(c2c2nc(C(=O)NCCN(C)C)nn12)CC(C)CC3 (stereo not drawn) | -15% | -2%
COc1ccc(-c2cc(C(F)(F)F)nc(S(=O)(=O)CCCC(=O)Nc3ccccc3C(F)(F)F)n2)cc1OC | -9% | -15%
CC(C)c1ccc(NC(=O)Cn2c(=O)oc3cc(S(=O)(=O)N4CCCC4)ccc32)cc1 | ? | 6.3µM*
SMILES | FMDV RLuc | FMDV FLuc
COc1ccc(-c2nc(Nc3ccc(F)c(F)c3F)sc2CCC(=O)O)cc1 | -8% | 42%
O=C(C1CCC(CNS(=O)(=O)c2ccc(Br)s2)CC1)N1CCN(c2ccc(F)cc2)CC1 (stereo not drawn) | 6.3µM* | ?
O=C(Nc1ccc(Br)cc1)c1ccc(F)c(S(=O)(=O)N2CCc3ccccc32)c1 | ? | 11µM*
Cc1ccccc1NC(=O)c1sc2nc3c(cc2c1N)CN(Cc1ccccc1)CC3 | ? | 4%
Cc1sc(-c2cc3c([nH]c2=O)CC(c2ccco2)CC3=O)nc1-c1ccc(Cl)cc1 (stereo not drawn) | -19% | -13%
Cc1cc(C)c(OCC(=O)N2CCC(NC(=O)c3ccccc3)CC2)c(C)c1 | -12% | -6%
COc1ccc(C(=O)Nc2nnc(SCc3cc(=O)c4cc(C)cc(C)c4[nH]3)s2)cc1 | -10% | 12%
Cc1ccc(Cl)cc1-n1ncc2c(NC3CCCCC3)ncnc21 | 25µM*! | ?
Cn1nc(CC(=O)Nc2ccc(Cl)cc2Cl)c2ccccc2c1=O | 3.2µM* | ?
O=C1CSc2ccc(C(=O)Nc3ccccc3)cc2N1 | 5% | 171%
CCS(=O)(=O)N1CCc2cc(C(=O)Nc3cccc(C(C)=O)c3)ccc21 | 9% | 61%
Cc1ccc([N+](=O)[O-])cc1S(=O)(=O)Nc1cccc(C#Cc2cccs2)c1 | 0% | -5%
CC(C)c1ccc2cc(C(=O)N(Cc3ccco3)C3CC3)[nH]c2c1 | 32% | 191%
CC(C)Oc1cccc(Cn2cnc3c2c(=O)n(C)c(=O)n3C)c1 | 3.5µM* | 3.5µM*
CCN1CCN(c2cc(-c3ccc(F)cc3)c3c(n2)CCCCCC3)CC1 | 11µM* | ?
O=C(CSc1nnc2ccc(-c3ccncc3)nn12)N1CCCc2ccccc21 | 0% | 8%
CCCNC(=O)C(C)Sc1nc(CCC)cc(=O)[nH]1 (stereo not drawn) | -4% | 2%
O=S(=O)(Nc1nc2ccccc2nc1Nc1ccc(F)cc1)c1cccc(Cl)c1 | ? | 6.3µM*
O=C(/C=C/c1ccc(-c2ccccc2Cl)o1)c1ccccc1 | 0% | 119%
CN(CC(=O)N(C)C1CCCc2ccccc21)c1ncnc2nc[nH]c12 (stereo not drawn) | -16% | -11%
Cc1ccccc1C(=O)Nc1ccc2nc(SCC(=O)N(C)c3ccccc3)sc2c1 | -1% | -21%
